In ChEMBL document CHEMBL1201862, “PubChem BioAssay data set” (2004):
Screen size: about 350,000 compounds; about 700 (0.2%) were called active. The rule behind the calls is not given here. The sample as a whole holds a higher share of actives than the screen did.

Target: RecQ-like DNA helicase BLM (Homo sapiens) (UniProt P54132)
Experiment: qHTS Assay for Inhibitors of Bloom's syndrome helicase (BLM).
Assay type: functional

Chain of RecQ-like DNA helicase BLM (Homo sapiens) (P54132 whole entry): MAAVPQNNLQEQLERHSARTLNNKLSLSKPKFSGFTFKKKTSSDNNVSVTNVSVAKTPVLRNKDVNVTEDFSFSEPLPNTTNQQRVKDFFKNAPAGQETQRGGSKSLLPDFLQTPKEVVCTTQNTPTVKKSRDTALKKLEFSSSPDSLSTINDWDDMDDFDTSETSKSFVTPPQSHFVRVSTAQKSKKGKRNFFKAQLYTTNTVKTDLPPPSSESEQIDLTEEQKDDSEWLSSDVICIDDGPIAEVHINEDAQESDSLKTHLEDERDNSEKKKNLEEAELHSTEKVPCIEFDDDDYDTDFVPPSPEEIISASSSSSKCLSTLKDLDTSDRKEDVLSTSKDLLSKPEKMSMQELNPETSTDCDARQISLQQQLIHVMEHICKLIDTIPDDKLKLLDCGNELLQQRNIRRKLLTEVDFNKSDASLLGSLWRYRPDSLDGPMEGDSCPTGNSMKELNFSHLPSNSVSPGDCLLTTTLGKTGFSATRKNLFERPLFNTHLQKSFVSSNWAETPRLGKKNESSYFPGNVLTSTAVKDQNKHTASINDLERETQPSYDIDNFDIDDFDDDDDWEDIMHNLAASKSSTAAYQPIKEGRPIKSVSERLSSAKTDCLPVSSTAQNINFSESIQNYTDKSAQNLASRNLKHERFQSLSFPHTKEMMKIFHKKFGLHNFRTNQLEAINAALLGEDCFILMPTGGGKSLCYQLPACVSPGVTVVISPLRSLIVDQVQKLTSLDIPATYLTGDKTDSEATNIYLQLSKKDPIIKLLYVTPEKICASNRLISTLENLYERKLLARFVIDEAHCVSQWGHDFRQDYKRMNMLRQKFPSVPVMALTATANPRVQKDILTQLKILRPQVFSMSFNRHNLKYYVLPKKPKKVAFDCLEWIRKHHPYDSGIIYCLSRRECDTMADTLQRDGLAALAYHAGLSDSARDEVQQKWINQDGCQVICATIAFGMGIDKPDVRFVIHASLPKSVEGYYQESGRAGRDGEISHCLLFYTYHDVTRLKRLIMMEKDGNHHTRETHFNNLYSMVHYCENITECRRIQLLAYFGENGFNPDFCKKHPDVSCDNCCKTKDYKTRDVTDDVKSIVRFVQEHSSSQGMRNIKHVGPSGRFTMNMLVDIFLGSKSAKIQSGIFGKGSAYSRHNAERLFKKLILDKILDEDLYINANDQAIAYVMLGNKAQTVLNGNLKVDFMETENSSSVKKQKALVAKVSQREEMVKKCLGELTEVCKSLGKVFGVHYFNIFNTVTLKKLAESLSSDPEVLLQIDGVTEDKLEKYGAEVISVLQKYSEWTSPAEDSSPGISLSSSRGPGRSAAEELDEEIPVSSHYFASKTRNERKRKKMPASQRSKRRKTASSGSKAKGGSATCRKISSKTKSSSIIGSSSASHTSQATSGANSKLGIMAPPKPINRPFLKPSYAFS

Structure (SMILES)	Potency
Nc1nc(N)c2nc(CNc3ccc(C(=O)N[C@@H](CCC(=O)O)C(=O)O)cc3)cnc2n1	20 µM (active)
